Results taken from PubChem BioAssay (NCATS).
Records with an inconclusive call do not appear. Calls of active or inactive are those of the source. Unless noted, calls follow the shape of the dose curve; as a rule, active = well fitted curve in the direction sought with a large enough effect; inconclusive = small, poorly fitted or top-dose-only effect, or another doubt; inactive = no such curve, though single readings can be large; an effect the other way counts as inactive or inconclusive.

What was measured:
[1] = Cell Viability - BJ (AID 421; calls by dose curve;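 also: potency is read from the fitted curve at half-maximal effect; cells exposed to compound for 40 hours at 37 °C before readout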); settings: BJ fibroblast viability, qHTS
In short: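 Cytotoxicity as drop in intracellular ATP (CellTiter-Glo, 20 min RT) after 40 hr compound exposure of BJ fibroblasts at 37 °C. Titrations scaled between DMSO and 100 uM tamoxifen, Hill-fitted for AC50.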

[2] = Cell Viability - Jurkat (AID 426;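 active = dose-dependent loss of cell ATP signal giving a full or clear fitted curve, ranked by lower potency value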;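 also: potency is read from the fitted curve at half-maximal effect; cells exposed to compound for 40 hours at 37 °C before ATP read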); settings: qHTS
In short: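 Cytotoxicity taken as drop in cellular ATP (CellTiter-Glo luminescence, 20 min room temperature) after 40 hr, 37C treatment of 5000 Jurkat Clone E6-1 cells per well; concentration-response fitted with Hill equation for AC50.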

[3] = Cell Viability - Hek293 (AID 427;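 active = compounds whose dose-response curve shows a full or clear partial loss of cell viability, called from curve shape rather than a numeric limit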;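 also: potency is read from the fitted curve at half-maximal effect; cells exposed to compound for 40 hours at 37 °C before reading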); settings: qHTS
In short: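 Luminescent ATP content (CellTiter-Glo, 20 min at room temperature) was measured after a 40 hr, 37 °C compound exposure of HEK293 cells. AC50 values came from Hill-equation fits of qHTS concentration-response data normalized to DMSO and 100 uM tamoxifen.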

[4] = Cell Viability - HepG2 (AID 433; calls by dose curve;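 also: potency is read from the fitted curve at half-maximal effect; potency for ATP loss meaning cytotoxicity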); settings: qHTS
In short: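 HepG2 hepatocellular carcinoma cells (1500/well) were treated with compounds for 40 h at 37 °C in complete medium; intracellular ATP was read by CellTiter-Glo luminescence. Data were normalized to DMSO and 100 uM tamoxifen, and AC50 came from Hill fits.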

[5] = Cell Viability - MRC5 (AID 434; calls by dose curve;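 also: potency is read from the fitted curve at half-maximal effect; potency reflects cytotoxicity seen as loss of intracellular ATP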); settings: MRC5 lung fibroblast viability, qHTS
In short: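 AC50 values come from Hill-equation fits of intracellular ATP loss, measured by CellTiter-Glo luminescence. Normal lung fibroblasts (MRC5) had 40 hr compound treatment at 37 C, normalized between DMSO and 100 uM tamoxifen.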

[6] = Cell Viability - SK-N-SH (AID 435; calls by dose curve; also: potency is read from the fitted curve at half-maximal effect); settings: SK-N-SH neuroblastoma cell viability qHTS
In short: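 SK-N-SH human neuroblastoma cells (1500/well) were exposed to compounds in complete medium for 40 h at 37 °C, and intracellular ATP was then measured by CellTiter-Glo luminescence. AC50 was taken from Hill fits, normalized to DMSO and 100 uM tamoxifen.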

[7] = biological target: Mitogen-activated protein kinase 10 (Mus musculus) (UniProt Q61831); test: JNK3 AlphaScreen Assay (AID 530; active = well fitted curve in either direction with a large enough effect, not every such curve was filed as active;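 also: kinase came from lysate of stimulated human HepG2 cells; signal reports phosphorylation of biotinylated GST-cJun 1-79 at Ser73 with 10 µM ATP; % is scaled to controls: 0 for no effect and ±100 for the full control effect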); settings: JNK3 lysate, c-Jun phosphorylation; series mostly up to 57.1 µM
In short: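 qHTS titrations with 15 min compound pre-incubation before adding ATP (10 uM final). Read-out: AlphaScreen of Ser73-phosphorylated biotin-GST-cJun using HepG2 lysate JNK3 activated by IL-1β and TNFα.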

[8] = Cell Viability - N2a (AID 540); settings: N2a mouse neuroblastoma cell viability; activity change, negative = cytotoxicity: at 92.2 µM (top of the series);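 also: plate controls were DMSO alone for no effect and tamoxifen control for full effect; nearly all actives have a fitted effect of over 45% in size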
In short: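 CellTiter-Glo ATP luminescence, read 20 min after reagent at room temperature, reported viability following 40 h compound treatment at 37 °C. N2a mouse neuroblastoma cells seeded 1500/well; Hill equation gave AC50.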

[9] = Cell Viability - NIH 3T3 (AID 541); settings: NIH 3T3 cell viability, qHTS; activity change, negative = cytotoxicity: at 92.2 µM (top of the series);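 also: plate controls were DMSO alone for no effect and tamoxifen positive control for full effect; nearly all actives have a fitted effect of over 25% in size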
In short: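 Intracellular ATP (CellTiter-Glo luminescence, 20 min at room temperature) measured after 40 hr compound exposure at 37 °C of 1000 NIH 3T3 mouse fibroblasts/well in complete medium; AC50 derived by Hill-equation modelling of qHTS concentration-response curves.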

[10] = Cell Viability - HUV-EC-C (AID 542); settings: HUV-EC-C endothelial cell viability, qHTS; series mostly up to 92.2 µM; also: % is scaled to controls: 0 for no effect and ±100 for the full control effect; nearly all actives have a fitted effect of over 35% in size
In short: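 CellTiter-Glo luminescence measured ATP loss in HUV-EC-C cells (1000/well) after 40 hr compound exposure at 37 °C, in complete culture medium. Concentration-response data were Hill-fitted to give AC50.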

[11] = Cell Viability - H-4-II-E (AID 543); settings: H-4-II-E rat hepatoma viability; series mostly up to 92.2 µM; also: % is scaled to controls: 0 for no effect and ±100 for the full control effect; nearly all actives have a fitted effect of over 35% in size
In short: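 CellTiter-Glo luminescence (intracellular ATP) measured after 40 h compound exposure at 37 °C in H-4-II-E rat hepatoma cells seeded at 1500/well. Values are AC50s fitted with the standard Hill equation.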

[12] = Cell Viability - SH-SY5Y (AID 544); settings: SH-SY5Y neuroblastoma cell viability; viability change, negative = cytotoxic: at 92.2 µM (top of the series); also: nearly all actives have a fitted effect of over 55% in size
In short: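 Cytotoxicity measured via ATP-dependent luciferase luminescence (CellTiter-Glo) following 40 h, 37 °C exposure of 1500 SH-SY5Y cells per well. Concentration-response data were fitted with the standard Hill equation to give AC50.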

[13] = Cell Viability - Renal Proximal Tubule (AID 545); settings: renal proximal tubule cells viability, primary cells of rat origin; series mostly up to 91.7 µM; also: nearly all actives have a fitted effect of over 40% in size
In short: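 Primary rat renal proximal tubule cells (1000/well) were treated with compounds for 40 hr at 37 °C in complete medium. Intracellular ATP was measured by CellTiter-Glo luminescence, and AC50 values came from Hill-equation fits of concentration-response data.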

[14] = Cell Viability - Mesenchymal (AID 546); settings: mesenchymal cells viability, qHTS; series mostly up to 91.7 µM;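 also: cells exposed to compound for 40 hours before reading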
In short: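 CellTiter-Glo luminescence (intracellular ATP, 20 min room temperature) after 40 hr compound exposure at 37 °C of 1000 glomerulus-derived human kidney mesenchymal cells/well; AC50 values obtained by fitting qHTS concentration-response data to the Hill equation.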

[15] = Cellular Toxicity (caspase-3) Jurkat (AID 655); settings: Jurkat caspase-3 activation, luminescence; caspase-3 activation: at 92.2 µM (top of the series), DMSO = 0%, tamoxifen = 100%;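 also: cells exposed to compound for 16 h at 37 °C before reading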
In short: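 Jurkat cells (5000/well) in complete medium were treated with compounds for 16 hr at 37 °C, then Caspase-Glo 3/7 luminescence was read after 20 min at room temperature. Data normalized to DMSO (basal) and 100 uM tamoxifen (100%); AC50 from Hill fit.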

[16] = Cellular Toxicity (caspase-3) HUV-EC-C (AID 656); settings: HUV-EC-C cells, caspase-3 activation (apoptosis), vehicle = 0, 100 µM tamoxifen = 100%; series mostly up to 92.2 µM
In short: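 HUV-EC-C endothelial cells, 1000/well, were pre-incubated 5 hr at 37°C, then exposed to compounds for 16 hr at 37°C. Caspase-Glo 3/7 luminescence was read after 20 min at room temperature. AC50 came from Hill fits, normalized to DMSO and 100 uM tamoxifen.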

[17] = Cellular Toxicity (caspase-3) SHSY5Y (AID 657); settings: SH-SY5Y caspase-3 activation, DMSO zero, 10 µM staurosporine = 100%; series mostly up to 91.7 µM
In short: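 SH-SY5Y human neuroblastoma cells (1500/well) were treated with compounds for 16 h at 37 °C, then Caspase-Glo 3/7 luminescence was read after 1 h at room temperature. Data normalized to DMSO and 10 uM staurosporine; AC50 from Hill fits.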

[18] = Cellular Toxicity (caspase-3) BJ (AID 658); settings: BJ fibroblasts, luminescence, normalized: DMSO 0%, staurosporine 100%; series mostly up to 91.7 µM
In short: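 Caspase-Glo 3/7 luminescence, read 1 hr after reagent at room temperature, in normal BJ fibroblasts exposed 16 hours at 37 °C. AC50 values from Hill-equation concentration-response, scaled between DMSO basal and 10 uM staurosporine as 100%.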

[19] = Cellular Toxicity (caspase-3) MRC-5 (AID 659); settings: MRC-5 cells, luminescence, normalized: DMSO 0%, 10 µM staurosporine 100%; series mostly up to 91.7 µM
In short: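 Luminescent Caspase-Glo 3/7 read-out (1 h, room temperature) after a 16 h, 37 °C compound exposure of MRC-5 lung fibroblasts at 1500 cells/well. Concentration-response AC50 from Hill equation; 0% DMSO, 100% 10 uM staurosporine.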

[20] = Cellular Toxicity (caspase-3) HepG2 (AID 654); settings: HepG2 caspase-3 activation, luminescence; series mostly up to 92.2 µM;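 also: cells exposed to compound for 16 hours before reading; 0% = DMSO alone and 100% = caspase signal from 100 µM tamoxifen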
In short: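 Caspase 3/7 activation is measured as a luminescence increase (aminoluciferin substrate) after 16 h compound exposure of human hepatocarcinoma HepG2 cells. AC50 values are Hill fits, scaled between DMSO baseline and 100 uM tamoxifen stimulation.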

CCOc1ccc(NC(C)=O)cc1N
inactive: Potency [1] > 92 µM | Potency [2] > 92 µM | Potency [3] > 92 µM | Potency [4] > 92 µM | Potency [5] > 92 µM | Potency [6] > 92 µM | outcome [7] | activity change, negative = cytotoxicity [8] -12.5% | Potency [9] | Potency [10] | Potency [11] | Potency [12] | Potency [13] | Potency [14] | caspase-3 activation [15] 0.0364% | outcome [16] | outcome [17] | outcome [18] | outcome [19]

CC(=O)OCCC(C)C
inactive: Potency [1] > 92 µM | Potency [2] > 92 µM | Potency [3] > 92 µM | Potency [4] > 92 µM | Potency [5] > 92 µM | Potency [6] > 92 µM | outcome [7] | activity change, negative = cytotoxicity [8] -1.72% | Potency [9] | Potency [10] | Potency [11] | Potency [12] | Potency [13] | Potency [20] | caspase-3 activation [15] 0.836% | outcome [16] | outcome [17] | outcome [18] | outcome [19]

O=C(O)c1ccccc1C(=O)O
inactive: Potency [1] > 92 µM | Potency [2] > 92 µM | Potency [3] > 92 µM | Potency [4] > 92 µM | Potency [5] > 92 µM | Potency [6] > 92 µM | outcome [7] | activity change, negative = cytotoxicity [8] 1.25% | Potency [9] | Potency [10] | Potency [11] | Potency [12] | Potency [13] | Potency [14] | caspase-3 activation [15] 2.22% | outcome [16] | outcome [17] | outcome [18] | outcome [19]

OC1CCCC1
inactive: Potency [1] > 92 µM | Potency [2] > 92 µM | Potency [3] > 92 µM | Potency [4] > 92 µM | Potency [5] > 92 µM | Potency [6] > 92 µM | outcome [7] | activity change, negative = cytotoxicity [8] -9.14% | Potency [9] | Potency [10] | Potency [11] | Potency [12] | Potency [14] | Potency [20] | caspase-3 activation [15] 0.809% | outcome [16] | outcome [17] | outcome [18] | outcome [19]

CC(=O)c1ccccn1
inactive: Potency [1] > 92 µM | Potency [2] > 92 µM | Potency [3] > 92 µM | Potency [4] > 92 µM | Potency [5] > 92 µM | Potency [6] > 92 µM | outcome [7] | activity change, negative = cytotoxicity [8] -1.85% | Potency [9] | Potency [10] | Potency [11] | Potency [12] | Potency [13] | Potency [20] | caspase-3 activation [15] 12.2% | outcome [16] | outcome [17] | outcome [18] | outcome [19]

COc1ccccc1[N+](=O)[O-]
inactive: Potency [1] > 92 µM | Potency [2] > 92 µM | Potency [3] > 92 µM | Potency [4] > 92 µM | Potency [5] > 92 µM | Potency [6] > 92 µM | outcome [7] | activity change, negative = cytotoxicity [8] -25.3% | Potency [9] | Potency [10] | Potency [11] | Potency [12] | Potency [13] | Potency [14] | Potency [20] | caspase-3 activation [15] 10.8% | outcome [16] | outcome [18] | outcome [19]
